# From the supplement of paper PMC11417369
# ± gives the standard deviation of the averaged measurements. The full ranking holds about 25,000 sequences; the median of “ln(normalized median fluorescence intensity)” is about 10, and the highest 2% start at about 12. The entries come from a sample that favours the highest values as a whole.
# System: PfAP2-G AP2 domain (GST-tagged)
# Assay: gcPBM binding intensity (ln(normalized median fluorescence intensity)); higher = stronger DNA binding
# Outline: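 GST-tagged P. falciparum DNA-binding domains produced in E. coli were incubated for 1 h on an Agilent 4 × 180k array of primer-extended double-stranded 36-bp intergenic genomic probes with negative controls. Binding intensity is the highest Masliner-normalised natural-log median intensity across replicate spots of either probe orientation, with bound protein detected by Alexa488 anti-GST antibody at 488 nm.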
row,Sequence,gcPBM binding intensity (ln)
1,GGAAACCTTTTTTTTACACACAATATATTAAGACTT [CACACA_site4899],9.86 ± 0.014
2,AAGTCAATTTTTTTTTTTTTTTTTTAACTTATTAAT [TGCATGCA_negctrl_site14],9.605 ± 0.078
3,TATATTTATATAATATGTACATATTTTTTAATATTT [XGTACX_site3834],11.2 ± 0.72
4,ATATATACTATAATAGTGCATTAAAAAAGTAAAAAT,10.2 ± 0.25
5,TACTGAAATAATTATTTAAACGTTTTTATATGTATT [CACACA_negctrl_site487],9.83 ± 0.042
6,AAAGAAAAAAAAAAAAGTACATAAATATAAAAAGAA [XGTACX_site6753],11.5 ± 0.89
7,AAAAAAAAAAAAAGTACACACTTATAAAATATTATG [CACACA_site4639],11.6 ± 1.1
8,TTCCAAAAAATTATTACACACATATGAGCACATATA [CACACA_site4543],10.1 ± 0.18
9,ATAATACAATTTATAACACACACACTATAATACATA [CACACA_site8338],10.025 ± 0.007
10,GAAAATACGTTTAATCGTACATATATATAATATATA [XGTACX_site4243],11.1 ± 0.88
11,AAAAAAAAAAAAAAAAGTACACAGTAGAATTAAATG [XGTACX_site1843],11.7 ± 0.92
12,TCATATTCCAAGTGTACACATAAATCCCTAATAACA [CACACA_site5167],11.7 ± 0.94
13,AGAATAAGAATTATTAGTACTTATAAATATTATATT [XGTACX_site7228],10.9 ± 0.58
14,CACAAAAGTAAGCACGCACACACAACATGAAATAAA [CACACA_site7938],10.4 ± 0.18
15,TATTGTTCTTATTTAGTGCATATATAATATAATATA [GTGCAC_site9827],10.3 ± 0.33
16,TACACAGACGGACACACACACACACTAGAAAAAAAA [CACACA_site4435],11.7 ± 1.2
17,TAAGAAAAAGGCACACGTACATAATTCAAAATAAAT [XGTACX_site982],11.3 ± 0.67
18,GAATTAAAATAATACGTACACACATGTATAATACAT [CACACA_site1004],11.7 ± 1.2
19,TCATATATATATATATGTACATATTTATGTATGTAT [XGTACX_site6291],11.1 ± 0.66
20,TTAATCTTTCCTACATGTACACACAGAAAAAAAAAA [XGTACX_site5213],11.5 ± 1
21,CGGATCTATAAGTGTACACAATCTAGCGAAAAGTTT [CACACA_site4932],11.6 ± 1
22,ATATATATTTATAGGTGTACAAAATACTATTTTAGG [XGTACX_site8499],11.3 ± 0.82
23,TATATTTGTGCGTGTACACATTTGAAAAAATATATA [CACACA_site5079],11.6 ± 0.88

row,Sequence,gcPBM binding intensity (ln)
1,TTCATATGGAATAAAAGTACGTATTAAAACAATTTT [XGTACX_site8742],11.1 ± 0.59
2,AAAAAAGAAAAAAGGACACACATAAATATACTCACG [CACACA_site2904],11.2 ± 0.91
3,AGCATAAACAATTTTTGAAAAAATATACACTCATAG [CACACA_negctrl_site890],9.935 ± 0.007
4,AAATATTATGTACGCACACACATTTTTGATATATAA [CACACA_site7755],11.5 ± 0.88
5,AAAAAAAAATATATATATATATATATAAATAAATTT [CACACA_negctrl_site519],9.315 ± 0.007
6,ACAATATGCAAAAAGTGTACACATTCATTTATATAA [XGTACX_site1061],11.7 ± 0.86
7,CCACATATACAAAACACACACACAACGTTTTAATAA [CACACA_site1978],10.1 ± 0.16
8,AATGATTTTGATTAACGTACGTACAAATATATATAT [XGTACX_site6604],11.5 ± 0.82
9,ATATATATTTTTATAACACACAATGATGTACATTAC [CACACA_site1076],11.3 ± 0.84
10,TTTTCTTTTTTCTGTTGTACTAAAAATAATTTTGTA [XGTACX_site5171],11.3 ± 0.87
11,TTTTATTTATCTTAATGTACACATTTATATATATAT [XGTACX_site8588],11.7 ± 1.3
12,CTTCTTGTAAAATTTGCATGTAATTAAAAGAGAATG [TGCATGCA_site484],10.2 ± 0.3
13,ATATGTATATTTTTTTGTACGTATTTATGTGTGTGT [XGTACX_site2093],11.4 ± 0.84
14,TAATTTATAAATAATTGTACATAGTTTATTTAGATT [XGTACX_site4599],10.9 ± 0.43
15,AATATGTAATAGTGTACACATATATCTGTATTTATG [CACACA_site4252],11.6 ± 0.91
16,GGTTCATTAAAGTGTACACATAAATACCGTAACATT [CACACA_site6002],11.9 ± 1
17,AAAAAAGAACGCATAGTGCATATCTAAAAGATTTTT,9.85 ± 0.014
18,ATTTGCTTTTATTTTACACACTTGCTCCTGTTGTAC [CACACA_site1088],10.9 ± 0.42
19,ATAGCACATTTTTAAGCACACGTTTATTATATATAT [CACACA_site6084],10.3 ± 0.24
20,CTTTAAACCCTGAACACACACAAATACACCCAAAAA [CACACA_site4297],10.7 ± 0.54
21,GTGTAGTAAAATCGATGTACGTACAAATCAATTATT [XGTACX_site7662],11.8 ± 0.83
22,TTTATTAAAACAAAATGTACACACATATAATTTAAT [XGTACX_site1637],11.2 ± 0.68
